NLRP3 yeast inh: NALP3 inhibition in yeast | Yeast reconstituted NLRP3/ASC/caspase-1, beta-gal luminescence, 24 h | inhibition, % at 10 µM | actives 0.39% (n = 330,000);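 active means inhibition of 50% or more; inactive means inhibition below 50%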;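 further: plate controls were induced DMSO wells for no effect and uninduced yeast grown without galactose for full effect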
PfHsp90 yeast 2: growth inhibition of yeast expressing Plasmodium Hsp90. S. cerevisiae expressing PfHsp90, BacTiter-Glo ATP, 48 h; yeast lacking PDR1 and PDR3 efflux regulators. inhibition, % at 9.4 µM. actives 0.32% (n = 310,000);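 active means every replicate shows inhibition above about 80%, whatever the replicate mean, limit read from the data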;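 further: 0% = DMSO neutral controls and 100% = 20 µM radicicol positive controls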
tim10-1 inh: inhibits growth of tim10-1 mutant yeast; S. cerevisiae tim10-1 ts strain growth, BacTiter-Glo, 24 h; inhibition, % at 20 µM; AID 463190; actives 2.2% (n = 330,000);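 active means inhibition of at least 40%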;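 further: mutant grown at 25 °C; 0% = DMSO wells with yeast and 100% = wells holding no yeast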
TIM10 inh: growth inhibitors of TIM10 yeast strain; inhibition, % at 10 µM; actives 1.4% (n = 330,000); AID 463195; S. cerevisiae TIM10 strain growth, BacTiter-Glo luminescence, 24 h;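 active means inhibition of 40% or more at the single tested concentration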;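 further: wild-type TIM10 isogenic control strain grown at permissive 25 °C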
tim23-1 inh: inhibits growth of tim23-1 mutant yeast | S. cerevisiae tim23-1 growth, BacTiter-Glo luminescence, 24 h | inhibition, % at 20 µM | actives 1.3% (n = 330,000);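 active means growth inhibition of the mutant yeast at or above 50%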;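 further: temperature-sensitive mutant grown at 25 °C; plate controls were DMSO-treated mutant yeast for no effect and medium wells lacking yeast for full effect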
tim10-1 confirm: tim10-1 yeast growth inhibition, confirmed | shares compounds with tim10-1 inh | S. cerevisiae tim10-1 ts strain growth, BacTiter-Glo, 24 h | inhibition, % at 20 µM | actives 56% (n = 7,400) | AID 463213;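 active means inhibition of yeast growth at or above a set limit in either of two repeat tests at 20 µM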;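 further: tim10-1 mutant grown at permissive 25 °C to find synthetic lethal compounds; 0% = DMSO yeast wells and 100% = medium wells without yeast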
TIM10 conf: TIM10 yeast growth inhibition, confirmed; actives 63% (n = 4,600); shares compounds with TIM10 inh; S. cerevisiae tim10 strain growth, BacTiter-Glo luminescence, 24 h; inhibition, % at 10 µM;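 active means inhibition of yeast growth at or above a set limit in either of two replicates at 10 µM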;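 further: this counterscreen used the strain with wild-type TIM10; 0% = yeast with DMSO and 100% = medium wells lacking yeast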
Active calls of the source: *; x = no result shown. Sampled rows, rich in hits. Any-hit rate of the full collection: about 3.7%.

SMILES	NLRP3 yeast inh	PfHsp90 yeast 2	tim10-1 inh	TIM10 inh	tim23-1 inh	tim10-1 confirm	TIM10 conf
CCN1CCN(c2cc3c(nn2)Oc2ccccc2N3C)CC1	12.0	19.8	44.2*	77.3*	44.6	56.7*	71.1*
CC(C)(C)C(=O)NC(=S)N1CCc2ccccc21	-1.1	15.7	11.9	3.0	2.8	x	x
CCOc1ccc(-n2ccnc(SCC(=O)Nc3ccc(OC)cc3OC)c2=O)cc1	15.1	16.2	27.4	14.8	8.6	x	x
Cc1ccc(S(=O)(=O)N2CCN(C(=O)c3ccc([N+](=O)[O-])cc3)C2)cc1	7.6	-16.0	19.1	1.4	-0.8	x	x
COc1ccc(C(=O)Nc2ccccc2NC(=O)c2ccco2)cc1OC	-0.3	-29.5	-2.0	-0.9	8.1	x	x
CCCS(=O)(=O)c1nnnn1-c1cccc(OC)c1	x	-22.3	x	x	x	x	x
O=C(Nc1ccc(Nc2ccncc2)cc1)c1ccc(Nc2ccnc3ccc([N+](=O)[O-])cc23)cc1[N+](=O)[O-]	x	4.6	x	x	x	x	x
COc1cccc(NC(=S)NN=C2CCCCCC2)c1	18.8	9.6	44.9*	41.0*	34.5	36.5*	30.8
CC(C)c1ccc(NC(=S)N2CCCC(c3ccc(F)cc3)=N2)cc1	9.2	1.2	30.6	19.6	28.0	x	x
Cc1cccc(N2CCN(C(=O)c3ccc(Cl)c(S(=O)(=O)NCc4ccco4)c3)CC2)c1C	11.3	3.3	44.8*	50.5*	44.0	39.0*	39.9*
CCOC(=O)c1ccc2[nH]c3c(c2c1)CCCC3O (stereo unspecified)	19.6	-4.8	23.1	5.2	23.9	x	x
CC1CCCC(NC(=O)Nc2cccs2)C1C (stereo unspecified)	21.5	56.3	55.5*	56.3*	34.1	65.2*	52.5*
CCCc1ccc(C(C)NC(=S)NCc2ccc(F)cc2)cc1 (stereo unspecified)	22.2	-28.9	31.4	22.8	9.5	x	x
COc1ccc(C(=O)NC(=S)NCc2ccccc2)cc1	17.3	-53.8	34.3	21.0	40.2	x	x
CCN(CC)CCN(C(=O)c1ccc(S(=O)(=O)N(C)C2CCCCC2)cc1)c1nc2ccc(OC)cc2s1	19.4	0.2	58.5*	48.0*	41.9	42.5*	37.8*
COc1ccc(Nc2nc(-c3ccc4c(c3)NC(=O)CO4)cs2)cc1	12.5	-20.0	40.0	46.2*	40.4	30.7*	46.3*
C#CCn1c(S(=O)(=O)Cc2ccc(OC)cc2)nc(-c2ccccc2)c1-c1ccccc1	-14.0	x	47.3*	44.6*	48.4	41.3*	24.1
O=C(N/N=C\c1ccccc1OCc1ccccc1)c1ccco1	29.1	-12.5	43.4*	50.3*	33.8	21.6	31.0*
O=C(Nc1cccc2ccccc12)c1nn(C23CC4CC(CC(C4)C2)C3)cc1[N+](=O)[O-]	12.4	5.4	40.5*	40.6*	47.5	31.9*	13.7
Cc1cccc(N2CCN(C(=O)c3ccc(N4CCCC4=O)cc3)CC2)c1C	3.3	7.8	44.7*	41.9*	4.6	30.8*	15.9
COc1ccccc1/C=C/C(=O)c1ccc(NC(C)=O)cc1	1.6	2.9	42.8*	43.7*	33.3	24.2	-3.0
CCC(C)c1ccc(NC(=O)CN(C)CC(=O)Nc2cccc(OC)c2)cc1 (stereo unspecified)	13.1	-0.6	-2.9	8.0	20.2	x	x
CCOC(=O)c1sc(NC(=O)C2CCC2)cc1C	19.9	-7.3	43.7*	55.1*	49.2	41.7*	35.6*
COc1ccccc1NC(=O)COC(=O)c1ccc([N+](=O)[O-])s1	11.7	x	70.0*	81.8*	9.9	67.6*	88.7*
Cc1ccc2c(c1)nnn2C1CCN(C(=O)NC23CC4CC(CC(C4)C2)C3)CC1	0.1	x	11.3	-11.1	3.0	x	x
SMILES	NLRP3 yeast inh	PfHsp90 yeast 2	tim10-1 inh	TIM10 inh	tim23-1 inh	tim10-1 confirm	TIM10 conf
CCC(c1nnnn1CCc1ccccc1)N1CCN(c2ccc(OC)cc2)CC1 (stereo unspecified)	-25.7	-11.7	41.0*	43.4*	26.2	13.6	23.7
COC(=O)c1c(NC(=O)c2ccoc2C)sc2c1CCC2	30.3	-1.9	11.0	-10.5	21.7	x	x
CC1C/C(=N\NC(=S)NCc2ccccc2)CC(C)(C)C1 (stereo unspecified)	0.9	-0.9	58.1*	54.0*	48.1	47.9*	45.1*
CN(C)c1ccc(-n2cc3c(=O)n(C)c(=O)n(C)c3c2)cc1	31.7	0.6	25.5	8.4	20.9	x	x
COc1ccc(N2C(=O)CC(Sc3nccc(C)n3)C2=O)cc1 (stereo unspecified)	8.1	24.8	14.4	9.1	20.2	x	x
OC(COCc1ccc2c(c1)OCO2)CN1CCN(Cc2ccccc2)CC1 (stereo unspecified)	13.7	4.1	-19.4	-9.1	-12.0	x	x
Cc1ccc2c(c1)nnn2C1CCN(C(=O)C23CC4CC(CC(C4)C2)C3)CC1	-15.1	x	59.5*	42.3*	43.6	40.5*	37.8*
CCOC(=O)C1=NN(c2ccccc2C)C2=NC(C)=C(C(=O)OC)C(c3cccs3)N12 (stereo unspecified)	3.8	x	40.8*	41.6*	37.2	17.8	20.3
OCCN1CCN(C2Cc3cc(Cl)ccc3Sc3ccc(Cl)cc32)CC1 (stereo unspecified) (tested in a mixture with another compound)	24.9	-21.0	48.5*	43.5*	19.6	35.5*	0.9
CC(C)Oc1ccc(N2CC(C(=O)NC3=NCCS3)CC2=O)cc1 (stereo unspecified)	2.9	5.5	22.7	-0.7	6.0	x	x
N#CC1(NC(=O)COc2ccc3ccc(=O)oc3c2)CCCCC1	10.5	x	-8.2	8.4	-1.9	x	x
C=C(C)Cc1c(C)c(C#N)c2nc3ccccc3n2c1NCCCN(C)C	4.5	x	9.9	-4.3	8.0	x	x
O=C(c1ccc(Cl)cc1)c1cnc(-c2ccccc2)s1	x	-1.7	x	x	x	x	x
COc1ccc(S(=O)(=O)NCc2ccccn2)c(C)c1C	6.5	-32.6	-2.9	0.7	1.7	x	x
CCCc1ccc(C(=O)CCC(=O)NNC(=O)c2ccncc2)cc1	14.9	16.0	4.4	0.1	-5.2	x	x
O=C(NCc1ccc2c(c1)OCO2)c1ccccc1	10.2	-25.6	8.2	-6.0	9.5	x	x
NC(=O)c1ccc(NC(=O)COc2coc(CN3CCc4ccccc4C3)cc2=O)cc1	-1.2	15.8	-10.6	5.8	-15.0	x	x
CN(C)S(=O)(=O)c1cc(NC(=O)COC(=O)CC2CC3CCC2C3)ccc1Cl (stereo unspecified)	-11.1	13.8	-5.9	1.1	11.3	x	x
O=c1ccn(Cc2ccccc2)c(SCc2ccccc2)n1	x	-12.8	x	x	x	x	x
N/C(=N\OC(=O)c1cccnc1)c1ccc(Cl)cc1Cl	27.5	-2.2	43.8*	40.6*	40.7	41.0*	21.1
